ERb SRC1 inh = ER-beta (human) coactivator binding inhibition; TR-FRET ER-beta LBD / SRC1-Cy5 peptide binding; receptor agonist-loaded with 1 µM estradiol; inhibition, % at 25.6 µM; AID 633; 86,000 compounds, 1.3% hits;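 active = compounds whose percent inhibition of the receptor-coactivator binding signal exceeds about 50% in the single-dose screen, limit read from the data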;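 also: 0% = receptor plus peptide wells without compound and 100% = peptide-only wells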
Target sequence (Q92731 whole entry, looked up, the tested form may be a part): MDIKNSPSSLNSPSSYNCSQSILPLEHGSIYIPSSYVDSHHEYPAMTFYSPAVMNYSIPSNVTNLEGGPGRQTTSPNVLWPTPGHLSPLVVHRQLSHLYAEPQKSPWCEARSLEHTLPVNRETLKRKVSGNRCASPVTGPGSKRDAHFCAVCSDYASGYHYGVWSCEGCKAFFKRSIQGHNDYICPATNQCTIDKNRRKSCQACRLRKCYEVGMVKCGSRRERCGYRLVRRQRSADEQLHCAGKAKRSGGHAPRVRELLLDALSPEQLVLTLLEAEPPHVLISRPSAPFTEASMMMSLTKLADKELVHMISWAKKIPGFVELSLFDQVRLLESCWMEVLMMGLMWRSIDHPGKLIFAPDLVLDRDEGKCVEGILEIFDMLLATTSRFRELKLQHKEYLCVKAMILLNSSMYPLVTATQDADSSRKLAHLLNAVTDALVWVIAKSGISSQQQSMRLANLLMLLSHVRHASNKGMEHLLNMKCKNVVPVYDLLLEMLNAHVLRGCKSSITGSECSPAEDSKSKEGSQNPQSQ
CD11b adhes inh = inhibitors of human CD11b/CD18 binding to fibrinogen | K562 CD11b/CD18 adhesion to fibrinogen, ATPlite luminescence; Mn2+ added to activate the integrin | inhibition, % at 10 µM | 93,000 compounds, 0.54% hits | AID 1497;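 active = primary inhibition of 50% or more at 10 µM, then 40% or more on retest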
ERa coact inh = blocks coactivator binding to human estrogen receptor alpha. TR-FRET ER-alpha LBD / SRC-1 peptide, estradiol-bound. inhibition, % at 25.6 µM. 86,000 compounds, 1.7% hits. AID 629; in the data active = inhibition above about 50%;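 also: 0% = receptor plus peptide control and 100% = peptide only without receptor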
CD11b adhes enh = enhancers of human CD11b/CD18 binding to fibrinogen; P05107+P11215; K562 CD11b/CD18 adhesion to fibrinogen, ATPlite luminescence; activation, % at 10 µM; 93,000 compounds, 0.07% hits; AID 1499;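 active = 10 µM primary screen giving 50% or more activity, confirmed by 40% or more on retest at that dose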
ERa coact pot = ER-alpha (human) coactivator binding potentiation; P03372; 86,000 compounds, 1.3% hits; coactivator binding (% of control), % at 25.6 µM; TR-FRET ERalpha-LBD/SRC-Cy5 coactivator binding, 2 h; 100 = basal binding, no effect; in the data active = activity above about 200%;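 also: binding measured in presence of low estradiol as agonist stimulus; 0% = peptide alone without receptor and 100% = receptor with peptide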
* marks the source's active call; other numbers are inactive results; x = not tested or not shown; [ ] = another dose, or the depositor's remark. Compounds with a hit are over-represented: about 3.1% of the library has one in this group of screens.

SMILES	ERb SRC1 inh	CD11b adhes inh	ERa coact inh	CD11b adhes enh	ERa coact pot
CCOc1ccccc1C(=O)N[C@H](C(=O)OCc1cc([N+](=O)[O-])cc2c1OCOC2)C(C)C	x	20	x	1	x
O=[N+]([O-])c1ccc(CCNc2cccc3ccccc23)c([N+](=O)[O-])c1	x	-9	x	24	x
Cc1cc2ccccc2n1CCNC(=O)c1ccccc1	14	x	27	x	122
CCCn1nc2cc(C(=O)NCCc3cccs3)ccc2c1OCC	x	-5	x	3	x
COC(=O)c1c(NS(=O)(=O)c2ccc3ccccc3c2)sc2c1CCCC2	9	52*	16	0	117
CCSc1nnc(NC(=O)COc2ccccc2)s1	-4	2	-1	0	107
CCn1nnc(NC(=O)COc2ccc(C3CCCCC3)cc2)n1	3	74*	7	-9	81
CN(C)c1ccc(NC(=O)CN2CCC(N3CCCCC3)CC2)cc1	x	4	x	-2	x
O=C(O)c1cc(Nc2nc(N3CCOCC3)nc(N3CCOCC3)n2)ccc1Cl	9	x	2	x	106
COc1ccc(-c2cc(-c3ccc(OC)cc3)c(C#N)c(SC)n2)cc1	39	x	36	x	458*[fluorescence artefact?]
NC(=O)CC(c1ccccc1)c1ccco1 (centres undefined)	-20	x	-3	x	101
COc1cccc(-c2nc(C(N)=O)c3[nH]c(=O)n(-c4cccc(Cl)c4)c3n2)c1OC	-3	-56	6	-1	109
Cc1cc(NC(=O)CSc2nnc(-c3ccc4c(c3)OCCO4)o2)no1	0	-11	-19	-4	327*[fluorescence artefact?]
C=CCn1c(SCc2c(C(=O)OC)sc(N)c2C(=O)OC)nnc1-c1ccc(Br)cc1	x	-32	x	1	x
CC1CC(C)CN(S(=O)(=O)c2ccc(C(=O)Nc3nnc(-c4cccs4)o3)cc2)C1 (centres undefined)	-8	8	3	-2	117
CC1CCCN(C(=O)CSc2cnc3ccccc3n2)C1 (centres undefined)	x	-2	x	-4	x
Cn1c(SCc2cc(=O)n3cc(Br)ccc3n2)nnc1C1COc2ccccc2O1 (centres undefined)	49	-2	68*	5	65
COc1cc(-c2noc(CCCC(=O)NCc3ccccc3)n2)cc(OC)c1OC	-5	10	-3	-2	116
Cc1ccc2nc(-c3ccccc3Cl)cc(C(=O)Nc3cc(C)on3)c2c1	1	2	-2	11	217*[fluorescence artefact?]
CCOc1ccc(NC(=O)N2CCC(NC(=O)C(Cc3ccc(OC)c(OC)c3)NC(C)=O)CC2)cc1 (centres undefined)	0	-20	-9	3	98
COc1nc(-c2ccccc2)ccc1-c1noc(-c2ccco2)n1	7	-22	6	4	229*
COc1cc(OC)nc(NC(C)=O)n1	-5	-1	-6	-3	111
COC(=O)c1c(S(=O)(=O)NCc2ccccc2)sc(C(=O)O)c1C	-2	2	0	-4	90
COC(=O)c1c(-c2ccc(Br)cc2)csc1NC(=O)Cc1ccc(OC)c(OC)c1	x	2	x	-1	x
Cc1ccc(NC(=O)c2cc([N+](=O)[O-])ccc2NCc2cccnc2)cc1	x	-4	x	1	x
SMILES	ERb SRC1 inh	CD11b adhes inh	ERa coact inh	CD11b adhes enh	ERa coact pot
CCOC(=O)C(NCc1ccco1)(NC(=O)c1ccccc1)C(F)(F)F (centres undefined)	x	0	x	2	x
Cc1ccc(Cl)cc1NC(=O)N[C@@H](C)C(=O)O	x	-11	x	4	x
COc1ccc2c(C)nc(Nc3nc(C)c(C)c(=O)[nH]3)nc2c1	13	-10	6	-3	99
COc1cc(OC)cc(C(=O)Nn2c(C)nc3ccccc3c2=O)c1	0	-5	-8	-1	108
O=C(Nc1cccc(C(F)(F)F)c1)c1ccc2nc(-c3ccco3)c(-c3ccco3)nc2c1	81*[fluorescence artefact?]	9	84*[fluorescence artefact?]	-4	16
CC1CCc2nc(NC(=O)Nc3ccc4c(c3)OCO4)sc2C1 (centres undefined)	x	8	x	-2	x
CCCCN1CNC(=S)N(Cc2ccccc2)C1	x	-1	x	-3	x
COc1ccc(CCNC(=O)c2ccc3nc(-c4ccco4)c(-c4ccco4)nc3c2)cc1OC	94*[fluorescence artefact?]	-7	90*[fluorescence artefact?]	0	36
Nc1ccc2nc(-c3ccccn3)[nH]c2c1	76*[fluorescence artefact?]	x	97*[fluorescence artefact?]	x	12
Cc1cnc(C(=O)OCC(=O)c2csc(N3CCCCC3)n2)cn1	57*	5	54*[fluorescence artefact?]	2	51
Fc1cccc(NC(=S)NCc2cccnc2)c1	x	21	x	-2	x
Cn1c(-c2ccc3nc(N)sc3c2)nc2cc(N)ccc21	54*[fluorescence artefact?]	-25	64*[fluorescence artefact?]	2	27
O=C(c1cc2sccc2n1Cc1ccccc1)N1CCc2ccccc21	5	-24	14	0	509*
Cc1ccc(S(=O)(=O)c2c(C)nn(C(C)(C)C)c2OC(=O)c2ccc(Br)o2)cc1	9	54*	7	-6	77
CCc1nnc2n1N=C(c1ccc(-c3ccc(Cl)cc3Cl)o1)CS2	17	x	40	x	80
CCOC(=O)c1[nH]c2ccc(Cl)cc2c1NC(=O)c1nonc1C	10	x	14	x	221*[fluorescence artefact?]
COc1cccc(CN(C)CC(=O)NC(=O)NCc2ccco2)c1	39	-41	58*[fluorescence artefact?]	6	103
Cc1ccc(C)c(Cn2c(=O)n(-c3ccc(CC(=O)NCc4ccco4)cc3)c(=O)c3sccc32)c1	55*	-13	80*[fluorescence artefact?]	111	127
COc1ccccc1OCC(=O)c1[nH]c(C)c(C(C)=O)c1C	74*[fluorescence artefact?]	x	69*[fluorescence artefact?]	x	42
COc1cccc(-c2nc(-c3ccccc3)no2)c1	-14	31	8	0	97
CCOC(=O)c1c(OCC)[nH]c2c1cc(O)c1ccccc12	99*[fluorescence artefact?]	5	97*[fluorescence artefact?]	0	68
Cc1cc(Cl)c(S(=O)(=O)N2CCN(c3ccc(F)cc3)CC2)cc1OCC(=O)NC1CCCCC1	1	94*	0	-6	92
O=C(NCc1ccco1)C1CCN(S(=O)(=O)Cc2ccccc2)CC1	-23	x	-11	x	101
O=C(Cc1ccc(Cl)cc1)Nc1ccc(-c2nnc(-c3ccco3)o2)cc1	37	-13	68*[fluorescence artefact?]	49	123
CC(C)OCCCNC(=O)c1c(N)n(/N=C/c2cccs2)c2nc3ccccc3nc12	x	31	x	149*	x
SMILES	ERb SRC1 inh	CD11b adhes inh	ERa coact inh	CD11b adhes enh	ERa coact pot
CC/C(=N/Nc1ccccc1)c1cnnc(-c2ccccc2)n1	60*	x	82*[fluorescence artefact?]	x	87
Nc1ccc2nc(-c3ccccc3)[nH]c2c1	25	x	82*[fluorescence artefact?]	x	80
Cn1c(=O)c2c(nc(Oc3ccc4c(c3)OCO4)n2Cc2ccc(F)cc2)n(C)c1=O	x	-2	x	-4	x
Cc1cccc(C)c1NC(=O)CSc1nnc(-c2ccco2)c(-c2ccco2)n1	83*[fluorescence artefact?]	x	84*[fluorescence artefact?]	x	11
COc1ccc(-c2nc(Cn3c(SCc4ccc(C)cc4)nc4ccncc43)c(C)o2)cc1OC	36	33	42	4	217*
O=C(Nc1nc(=S)ss1)c1ccc(Cl)cc1Cl	-16	114*	9	-7	50
O=C(c1cnn2c(C(F)(F)F)cc(-c3ccc4c(c3)OCO4)nc12)N1CCCCC1	2	3	5	10	90
